In PubChem BioAssay (Tox21) one finds Potency and outcome data, which are given here for 10 compounds.

Test [1] is described as follows: qHTS assay to identify small molecule agonists of the estrogen receptor alpha (ER-alpha) signaling pathway in the presence of an antagonist - cell viability counter screen (AID 1259386). Note: series mostly up to about 92 µM; nearly all actives have a fitted effect of over 30% in size. Put shortly: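 Read-out: CellTiter-Fluor fluorescence after 1hr reagent incubation, measured in the same wells as the luciferase readout. VM7Luc4E2 cells were exposed to 15 compound concentrations with 10.0nM ICI-182,780 for 22hr at 37C.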
Background: Quantitative high-throughput screening tests each substance at several concentrations.

Test [2] addresses Progesterone receptor (Homo sapiens) (UniProt P06401). As to the kind of experiment: qHTS assay to identify small molecule antagonists of the progesterone receptor (PR) signaling pathway (AID 1346795; active = well fitted inhibition curve with a large enough effect in the signal ratio in the repeat runs, not every such curve was filed as active; the % refers to the signal ratio; note: potency is the fitted concentration of half-maximal effect). The method in brief:
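In HEK293T cells bearing the PR-UAS-bla reporter, compound effects on promegestone-driven (1 nM) beta-lactamase expression are assessed after 16 hr using a fluorescent FRET substrate incubated 2 hr at room temperature.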

Test [3] can be described thus: qHTS assay to identify small molecule antagonists of the progesterone receptor (PR) signaling pathway - cell viability counter screen (AID 1346798). Note: nearly all actives have a fitted effect of over 50% in size. Note: potency is the fitted concentration of half-maximal effect. Put shortly: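 Following a 4 hr attachment, PR-UAS-bla HEK293T cells in charcoal-stripped FBS medium were exposed to compounds with R5020 for 16 hr; CellTiter-Glo was added and luminescence read after 30 min at room temperature.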

Test [4] is described as follows: qHTS assay to identify small molecule agonists of the progesterone receptor (PR) signaling pathway - cell viability counter screen (AID 1346799; calls by dose curve; note: nearly all actives have a fitted effect of over 45% in size; note: potency is the fitted concentration of half-maximal effect). Put shortly: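 Here, 3,000 PR-UAS-bla HEK293T cells per well were treated with compounds for 16 hr after a 6 hr preincubation at 37C and 5% CO2; cell viability is the CellTiter-Glo luminescence signal.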
A short description of test [5]: qHTS assay to identify small molecule antagonists of the TGF-beta/Smad signaling pathway - cell viability counter screen (AID 1346824). Note: nearly all actives have a fitted effect of over 50% in size. Put shortly:
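Cytotoxicity counter-screen run in the same wells as the beta-lactamase Smad reporter read: CellTiter-Glo luminescence after 30 min at room temperature. HEK 293T SBE-bla cells had 5 hr compound exposure at 37 C with TGF-beta1 (0.25 ng/mL stock).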

Test [6] is described as follows: qHTS assay to identify small molecule agonists of the TGF-beta/Smad signaling pathway - cell viability counter screen (AID 1346829). Note: top concentration of the series differs between compounds; nearly all actives have a fitted effect of over 45% in size. Put shortly: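 Luminescence from CellTiter-Glo, read after a 30 min room-temperature incubation, gives cell viability of SBE-bla HEK 293T cells treated 5 hr with compounds at 37 C.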
The target of test [7] is Thyrotropin-releasing hormone receptor (Homo sapiens) (UniProt P34981). Briefly: qHTS assay to identify small molecule antagonists of the thyrotropin-releasing hormone receptor (TRHR) signaling pathway (AID 1346877; active = well fitted inhibition curve with a large enough effect in the repeat runs, not every such curve was filed as active; note: series mostly up to about 51 µM). The method in brief:
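HEK293/TRHR cells, 18 h, 37 °C; Ca2+ dye 2 h; cpd 5 min RT; TRH 1 nM final; fluorescence read 3 min, 1 s intervals; 15 concs, triplicate.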

For test [8] the target is unchanged. As to the kind of experiment: qHTS assay to identify small molecule agonists of the thyrotropin-releasing hormone receptor (TRHR) signaling pathway (AID 1346891; calls by dose curve; note: series mostly up to about 58 µM). Put shortly: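 Screening of agonists relied on calcium signalling in HEK293 cells expressing human TRHR: dye loading 2 h at 37 °C preceded compound addition and a 3-min fluorescence time course.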
A short description of test [9]: Human pregnane X receptor (PXR) small molecule agonists, qHTS cell viability counter screen (AID 1346977). Note: nearly all actives have a fitted effect of over 50% in size. Note: potency is the fitted concentration of half-maximal effect. Put shortly:
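Tox21 qHTS format; PXR-Luc HepG2, 2,000/well, charcoal-stripped FBS 5%. Cpd exposure 24hr. Read: CellTiter-Fluor fluorescence, multiplexed with luciferase.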

Test [10] is described as follows: Caspase-3/7 induction in HepG2 cells by small molecules, qHTS assay (AID 1346978). Note: nearly all actives have a fitted effect of over 15% in size. Note: potency is the fitted concentration of half-maximal effect. Put shortly:
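Caspase-3/7 induction was measured by Caspase-Glo 3/7 luminescence (30 min, room temperature) after a 17 hr compound exposure of wild-type HepG2 cells seeded at 2,000 per well and pre-incubated 5 hr.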

Test [11] is described as follows: Caspase-3/7 induction in CHO-K1 cells by small molecules, qHTS cell viability counter screen (AID 1346979). Note: nearly all actives have a fitted effect of over 35% in size. Note: potency is the fitted concentration of half-maximal effect. The method in brief: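 CellTiter-Fluor viability check, qHTS format: wild-type CHO-K1, 16hr compound treatment, 1hr reagent incubation, fluorescence read.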
Test [12] in a line: Caspase-3/7 induction in HepG2 cells by small molecules, qHTS cell viability counter screen (AID 1346981). Note: nearly all actives have a fitted effect of over 30% in size. Note: potency is the fitted concentration of half-maximal effect. Put shortly:
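Fluorescence read-out of live-cell protease activity (CellTiter-Fluor) after 1 hr with reagent. This was measured in the same wells as the caspase-3/7 luminescence, on HepG2 cells exposed to DMSO-dissolved compounds for 16 hr at 37 C.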

For test [13], the target named is Cytochrome P450 2D6 (Homo sapiens) (UniProt P10635). As to the kind of experiment: Cytochrome P450 Family 2 Subfamily D Member 6 (CYP2D6) small molecule antagonists: luciferase reporter qHTS assay (AID 1671196). Note: nearly all actives have a fitted effect of over 50% in size. Note: potency is the fitted concentration of half-maximal effect. Put shortly:
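Luminogenic proluciferin substrate, CYP2D6 enzyme; 10 min RT preincubation with compound, NADPH regeneration system added, 1 h RT. Stop/detection reagent, 20 min RT, luminescence read (RLU). Signal proportional to CYP activity.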

Test [14] concerns the target Nuclear receptor subfamily 1 group I member 2 (Homo sapiens) (UniProt O75469). Briefly: Human pregnane X receptor (PXR) small molecule agonists, qHTS assay (AID 1346982). Note: nearly all actives have a fitted effect of over 35% in size. Note: potency is the fitted concentration of half-maximal effect. Put shortly:
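HepG2 PXR-Luc reporter line, 5% charcoal-stripped FBS; 5 hr pre-incubation, compound (DMSO) 24 hr at 37 C/5% CO2; ONE-Glo 30 min RT; luminescence read-out.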

The target of test [15] is Progesterone receptor (Homo sapiens) (UniProt P06401). As to the kind of experiment: qHTS assay to identify small molecule agonists of the progesterone receptor (PR) signaling pathway (AID 1346784; calls by dose curve; note: nearly all actives have a fitted effect of over 30% in size). The method in brief: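 Compounds were tested for PR agonism in HEK 293T cells bearing a beta-lactamase gene under UAS control. Treatment lasted 16 hr at 37C; signal came from fluorescence of a FRET substrate.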

The nature of test [16]: Caspase-3/7 induction in CHO-K1 cells by small molecules, qHTS assay (AID 1346980). Note: nearly all actives have a fitted effect of over 15% in size. Put shortly: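 Luminescent Caspase-Glo 3/7 read (30min, room temperature) quantified apoptosis induction. Cells were wild-type CHO-K1, treated with compound for 17hr at 37 C and 5% CO2.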
Test [17] concerns the target Nuclear receptor subfamily 1 group I member 2 (Homo sapiens) (UniProt O75469). As to the kind of experiment: CYP3A4 induction through human pregnane X receptor (PXR) by small molecules, qHTS assay (AID 1346984). Note: nearly all actives have a fitted effect of over 40% in size. Note: potency is the fitted concentration of half-maximal effect. The method in brief: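 HepG2-derived DPX-2 line carrying PXR plus a CYP3A4-promoter luciferase reporter; cells plated 5 hr, compound-exposed 24 hr at 37C. CYP3A4 activity probed with 3uM (final) Luciferin-IPA for 3hr, then luciferase read after One-Glo.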

For test [18] the target is unchanged. As to the kind of experiment: Human pregnane X receptor (PXR) activation by small molecules, qHTS assay (AID 1346985). Note: nearly all actives have a fitted effect of over 40% in size. Put shortly: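 DPX-2 cells (HepG2 co-transfected with a PXR response element and a CYP3A4-promoter luciferase construct) were seeded at 2,000 per well, rested 5 hr at 37C, then exposed to DMSO-dissolved compounds for 24 hr. Activation was read as luciferase luminescence.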

Test [19] in a line: qHTS assay to identify small molecule agonists of the TGF-beta/Smad signaling pathway (AID 1346859; active = well fitted activation curve with a large enough effect in the signal ratio in the repeat runs, not every such curve was filed as active; the % refers to the signal ratio; note: series mostly up to about 77 µM). The method in brief: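 Each well held 4,000 SBE-bla HEK 293T cells incubated overnight before compound addition; 5 hr later the cleavable FRET substrate went on for 2 hr at room temperature, and fluorescence was read at two emissions.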

A number with no mark means an inactive call. Records with an inconclusive call do not appear. Activity calls are given as the source filed them. Unless noted, calls come from the whole dose curve; as a rule, active = well fitted curve in the direction sought with a large enough effect in the repeat runs; inconclusive = weak or mixed curves; inactive = no such curve, though single readings can be large; an effect the other way counts as inactive or inconclusive.

Thyrotropin-releasing hormone receptor (Homo sapiens), sequence (P34981 whole entry, looked up): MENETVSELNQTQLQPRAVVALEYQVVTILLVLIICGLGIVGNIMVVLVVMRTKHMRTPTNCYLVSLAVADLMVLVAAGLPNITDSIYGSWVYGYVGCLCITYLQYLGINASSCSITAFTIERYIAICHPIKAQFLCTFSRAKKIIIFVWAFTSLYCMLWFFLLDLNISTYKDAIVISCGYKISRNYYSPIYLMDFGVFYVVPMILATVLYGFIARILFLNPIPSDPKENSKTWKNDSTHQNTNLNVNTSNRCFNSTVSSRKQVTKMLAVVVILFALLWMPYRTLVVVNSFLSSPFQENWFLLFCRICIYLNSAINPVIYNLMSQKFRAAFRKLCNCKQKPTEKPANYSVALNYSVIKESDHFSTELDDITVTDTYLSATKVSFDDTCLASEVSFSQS
Cytochrome P450 2D6 (Homo sapiens), sequence (P10635 whole entry, looked up): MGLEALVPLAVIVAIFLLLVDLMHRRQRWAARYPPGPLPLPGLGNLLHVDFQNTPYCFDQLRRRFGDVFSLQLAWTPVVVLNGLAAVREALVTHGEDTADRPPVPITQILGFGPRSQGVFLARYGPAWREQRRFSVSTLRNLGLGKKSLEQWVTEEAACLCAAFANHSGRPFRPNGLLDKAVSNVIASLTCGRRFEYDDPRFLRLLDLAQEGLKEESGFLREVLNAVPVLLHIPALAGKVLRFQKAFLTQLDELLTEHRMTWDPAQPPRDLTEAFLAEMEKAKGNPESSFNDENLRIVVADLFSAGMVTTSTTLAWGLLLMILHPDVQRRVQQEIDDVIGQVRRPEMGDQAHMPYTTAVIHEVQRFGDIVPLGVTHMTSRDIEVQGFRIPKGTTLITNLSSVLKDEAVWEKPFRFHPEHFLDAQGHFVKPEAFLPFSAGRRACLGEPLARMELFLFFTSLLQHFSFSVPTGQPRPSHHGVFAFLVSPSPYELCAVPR
Nuclear receptor subfamily 1 group I member 2 (Homo sapiens), sequence (O75469 whole entry, looked up): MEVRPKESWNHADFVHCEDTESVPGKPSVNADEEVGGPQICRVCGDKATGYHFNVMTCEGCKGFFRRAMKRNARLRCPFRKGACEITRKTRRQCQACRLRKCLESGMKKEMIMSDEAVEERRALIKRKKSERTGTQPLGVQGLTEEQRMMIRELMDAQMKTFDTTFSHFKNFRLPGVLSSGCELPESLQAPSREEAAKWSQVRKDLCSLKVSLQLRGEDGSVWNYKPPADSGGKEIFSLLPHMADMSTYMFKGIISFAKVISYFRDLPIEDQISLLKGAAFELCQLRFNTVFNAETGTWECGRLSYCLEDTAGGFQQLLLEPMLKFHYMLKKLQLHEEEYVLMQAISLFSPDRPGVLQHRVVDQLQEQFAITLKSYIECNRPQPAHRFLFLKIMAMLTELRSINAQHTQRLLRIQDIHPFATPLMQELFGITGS
Progesterone receptor (Homo sapiens), sequence (P06401 whole entry, looked up): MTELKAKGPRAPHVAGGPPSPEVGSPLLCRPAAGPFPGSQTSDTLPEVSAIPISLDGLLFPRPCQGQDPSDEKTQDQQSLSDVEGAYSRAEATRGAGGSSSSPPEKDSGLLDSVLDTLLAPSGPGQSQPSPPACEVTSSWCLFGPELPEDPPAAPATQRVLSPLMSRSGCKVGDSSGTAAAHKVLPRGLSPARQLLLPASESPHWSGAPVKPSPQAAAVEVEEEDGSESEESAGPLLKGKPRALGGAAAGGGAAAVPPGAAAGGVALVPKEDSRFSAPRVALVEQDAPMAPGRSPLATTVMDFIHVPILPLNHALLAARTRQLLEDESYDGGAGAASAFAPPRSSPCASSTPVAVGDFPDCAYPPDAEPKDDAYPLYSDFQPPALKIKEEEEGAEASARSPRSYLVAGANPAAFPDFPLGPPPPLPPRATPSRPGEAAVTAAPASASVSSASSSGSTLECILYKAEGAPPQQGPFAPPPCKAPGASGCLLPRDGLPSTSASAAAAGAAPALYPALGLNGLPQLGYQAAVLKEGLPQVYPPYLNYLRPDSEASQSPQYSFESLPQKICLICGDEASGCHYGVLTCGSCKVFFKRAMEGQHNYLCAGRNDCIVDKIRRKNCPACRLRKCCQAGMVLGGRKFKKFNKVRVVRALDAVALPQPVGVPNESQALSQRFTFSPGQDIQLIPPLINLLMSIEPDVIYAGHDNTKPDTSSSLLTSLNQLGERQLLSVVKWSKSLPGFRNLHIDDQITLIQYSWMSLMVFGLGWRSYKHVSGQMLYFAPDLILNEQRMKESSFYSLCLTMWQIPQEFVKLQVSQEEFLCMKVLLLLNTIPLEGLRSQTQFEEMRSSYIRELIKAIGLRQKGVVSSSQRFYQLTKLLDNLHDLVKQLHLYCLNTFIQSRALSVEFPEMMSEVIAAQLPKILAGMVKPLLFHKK

For `CC(=O)NC1(c2cccc(F)c2)CCN(CC[C@@]2(c3ccc(Cl)c(Cl)c3)CN(c3ccccc3)C(=O)CO2)CC1`, the Potency result in test [1], in [5], in [6] and in test [8] was “inactive” in each case. The Potency is 48.7 µM (active) in test [2]; 38.7 µM (active) in test [3]; 21.7 µM (active) in test [4]; 34.5 µM (active) in [9]; 48.7 µM (active) in test [10]; 34.5 µM (active) in test [11]. In addition, the figures for the Potency in test [12] and in test [13] were 48.7 µM (active) and 28.3 µM (active), respectively. Also, the result in test [7] was inactive.

With `CCOC(=O)c1ccccc1C(=C1C=C(Br)C(=O)C(Br)=C1)c1cc(Br)c(O)c(Br)c1`, the Potency entry in test [1], in test [5], in test [6], in [8], in test [10] and in [13] was “inactive” throughout. In addition, the Potency was 18.2 µM (active) in test [2] and 51.3 µM (active) in test [14]. In test [7], the result was inactive.

`CC(C)Nc1cccnc1N1CCN(C(=O)c2cc3cc(NS(C)(=O)=O)ccc3[nH]2)CC1`: the Potency result in test [1], in test [15], in test [4], in test [5], in test [6] and in test [9] was “inactive” throughout. The Potency result in [10], in test [11], in test [16], in test [17] and in test [18] was “inactive” in each case. Moreover, the Potency in [13] was 5.49 µM (active).

`O=Cc1c2ccccc2c(Cl)c2ccccc12`: the Potency result in test [1], in [15], in [3], in test [4], in [5] and in test [6] was “inactive” each time. The Potency result in test [19], in test [9], in test [10], in test [16], in test [12] and in test [14] was “inactive” in each case. The Potency in test [11] is 23.7 µM (active).

As for `CC(C)COCC(CN(Cc1ccccc1)c1ccccc1)N1CCCC1` (stereo unspecified), the Potency entry in [1] and in test [8] was “inactive” each time. Also, the Potency in test [2] and in [9] was 29.8 µM (active) each time. The result in [7] was inactive.

On to `CCOC(=O)[C@H](CCc1ccccc1)N[C@@H](C)C(=O)N(CC(=O)O)C1Cc2ccccc2C1`, for which the Potency entry in test [1], in test [15], in [5], in test [6], in [8] and in [9] was “inactive” in each case. Besides, the Potency result in [10], in test [11], in test [16] and in test [13] was “inactive” each time. For the same compound, the Potency in [3] is 6.68 µM (active); in [14], 11.9 µM (active). In addition, in test [7], the call was inactive.

Regarding `CC(CN(C)C)C(C)(O)Cc1ccc(Cl)cc1` (stereo unspecified), the Potency entry in test [1], in test [2], in test [3], in test [5], in [6] and in test [19] was “inactive” each time. In addition, the Potency result in test [8], in test [9], in test [10], in test [16], in [12] and in [14] was “inactive” in each case. The Potency entry in test [18] was “inactive”. Besides, the Potency in [4] is 16.8 µM (active). Moreover, in test [7], the outcome was inactive.

On to `O=C1Cc2ccccc2N1c1c(Cl)cccc1Cl`, for which the Potency result in test [1], in test [15], in test [5], in test [6], in [19] and in test [9] was “inactive” in each case. Also, the Potency result in test [10] and in test [16] was “inactive” each time.

For the compound `CN(C)CCC=C1c2ccccc2C=Cc2ccccc21`, the Potency entry in [1], in test [15], in test [5], in [6], in test [19] and in test [8] was “inactive” each time. Besides, the Potency result in test [10], in test [16], in [12] and in test [14] was “inactive” each time. The call in test [7] was inactive. The figures for the Potency in test [9], in test [17] and in test [13] were 13.3 µM (active), 31.6 µM (active) and 6.17 µM (active), respectively.

As for `N#CCCN(CCO)CCO`, the Potency entry in test [1], in test [15], in test [3], in [4], in test [5] and in [6] was “inactive” in each case. Moreover, the Potency result in [8], in [9], in test [10], in [11], in test [16] and in test [14] was “inactive” throughout. Moreover, the Potency result in test [13] is “inactive”. In addition, the compound was classed as inactive in [7].
